Screens as filed in PubChem BioAssay.
The sample as a whole holds a higher share of hits than the screen did.
12-LOX inh: ALOX12 (human) lipoxygenase inhibition | 580,000 tested, 1.1% active | P18054 | purified 12hLO, xylenol orange hydroperoxide absorbance | Potency, µM (series often up to 108 µM), for the others: at the top dose activity change, negative = inhibition, usual class: inhibitors; further: potency means the concentration at half of the fitted maximal effect
Target sequence (P18054 whole entry, looked up): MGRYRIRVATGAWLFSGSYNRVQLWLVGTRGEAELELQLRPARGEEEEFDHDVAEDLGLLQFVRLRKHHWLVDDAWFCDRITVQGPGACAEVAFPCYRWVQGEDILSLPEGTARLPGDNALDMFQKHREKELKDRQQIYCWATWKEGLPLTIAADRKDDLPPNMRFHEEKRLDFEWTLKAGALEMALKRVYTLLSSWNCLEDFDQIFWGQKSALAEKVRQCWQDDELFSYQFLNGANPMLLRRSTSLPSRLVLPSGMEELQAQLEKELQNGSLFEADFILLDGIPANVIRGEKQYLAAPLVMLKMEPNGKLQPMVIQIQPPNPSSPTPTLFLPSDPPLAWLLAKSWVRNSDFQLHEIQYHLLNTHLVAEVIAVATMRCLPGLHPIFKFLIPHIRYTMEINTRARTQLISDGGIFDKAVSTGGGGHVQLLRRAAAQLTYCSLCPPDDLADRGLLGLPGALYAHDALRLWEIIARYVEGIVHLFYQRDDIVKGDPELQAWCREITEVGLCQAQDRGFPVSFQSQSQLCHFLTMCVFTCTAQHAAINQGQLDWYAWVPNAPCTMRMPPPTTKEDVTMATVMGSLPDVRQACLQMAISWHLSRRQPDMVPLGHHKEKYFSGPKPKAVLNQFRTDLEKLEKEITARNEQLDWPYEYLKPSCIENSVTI
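Purified human 12hLO at 150 nM in 25 mM Hepes, 0.01% Triton X-100, pH 7.0, preincubated 15 min at room temperature with compound. Reaction started with 40 uM arachidonic acid, 30 min at room temperature. Hydroperoxide measured by Fe-xylenol orange, 573/405 nm absorbance ratio.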
TDP1 cell noCPT: qHTS for Inhibitors of human tyrosyl-DNA phosphodiesterase 1 (TDP1): qHTS in cells in absence of CPT. DT40 Tdp1-/- hTDP1 cells, no CPT, ATP luminescence, 48 h. Potency, µM (doses to about 46.2 µM), without a hit: at the highest dose activity change, negative = growth inhibition, actives largely listed as inhibitors. 420,000 tested, 15% active. AID 686978, 2013; further: potency means the concentration at half of the fitted maximal effect; nearly all actives have a fitted effect of over 55% in size
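Readout: luminescence from CellTiter-Glo after 30 min in the dark at RT. Cells: DT40 Tdp1-/- with stable hTDP1, 400/well. Exposure: compounds alone, ≥48 hr, 37 °C.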
IL1B secr inh: inhibitors of inflammasome signaling (IL-1 beta secretion) | THP-1 LPS/ATP IL-1B secretion, AlphaLISA, 16 h; hits give low values | activity change, % at 57.5 µM | 360,000 tested, 4.7% active | AID 743279; in the data active means activity change below about -50%; inconclusive means mostly about -30% to -49%
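THP-1 cells pretreated 1 hr with compounds (up to 57.5 uM final), then stimulated with LPS (250 ng/mL final) plus ATP (1.25 mM final); secreted IL-1B measured by AlphaLISA after 16 hr, decreased signal indicating inhibition.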
HT1080 IDH1KD tx: kills HT-1080 cells with IDH1 knockdown. HT-1080 IDH1 knockdown viability, ATP luminescence, 48 h. Potency, µM (doses to about 46.1 µM), for the others: top-dose activity, negative = toxicity, usual class: cytotoxic. 360,000 tested, 2% active. AID 686971;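 further: potency means the concentration at half of the fitted maximal effect; 0% = DMSO wells and -100% = cell-free medium wells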
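CellTiter-Glo luminescence after 48 h compound exposure at 37 degrees C of IDH1-knockdown HT-1080 cells in 5% FBS RPMI. %Activity scaled between DMSO wells and cell-free media wells, with curves fitted and assigned curve classes.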
HT1080-NT tox: kills 2HG-producing HT-1080-NT fibrosarcoma cells. HT-1080-NT fibrosarcoma viability, CellTiter-Glo ATP luminescence, 48 h. 360,000 tested, 1.6% active. Potency, µM (top dose mostly 46.1 µM), without a hit: at the highest dose activity, negative = less viability, most hits filed as cytotoxic;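 further: NT is the 2HG producing partner of a matched IDH1 knockdown line; potency means the concentration at half of the fitted maximal effect; 0% = DMSO-treated cells and -100% = media-only wells without cells; nearly all actives have a fitted effect of over 55% in size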
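A 48-hour cytotoxicity screen used HT-1080-NT cells plated 2 hours before compound delivery. ATP-based CellTiter-Glo luminescence measured viability, normalized to DMSO and no-cell controls.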
TDP1 cell CPT: growth inhibition of DT40 Tdp1-/-;hTDP1 cells with camptothecin (screen for TDP1 inhibitors) | chicken DT40 Tdp1-/-;hTDP1 cells + 20 nM CPT, ATP luminescence, 48 h | Potency, µM (titrated, usually from 46.2 µM), without a hit: at the highest dose activity change, negative = growth inhibition, usual class: inhibitors | 420,000 tested, 12% active | AID 686979; further: potency means the concentration at half of the fitted maximal effect; nearly all actives have a fitted effect of over 55% in size
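Cell growth measured by CellTiter-Glo luminescence after a minimum 48 h, 37 C compound exposure with 20 nM CPT in Tdp1-knockout DT40 cells stably expressing hTDP1, seeded 400/well; qHTS titration format.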
* marks the source's active call; other numbers are inactive results; i = inactive; ? = inconclusive; / = no result shown; [ ] = dose if it differs, or a comment. Unless noted, the call rests on the fitted dose curve; in most records, active means well fitted curve in the direction sought with a large enough effect; inconclusive means small, poorly fitted or top-dose-only effect, or another doubt; inactive means no such curve, though single readings can be large; an effect the other way counts as inactive or inconclusive. Unless noted, on the % scale 0 is the no-effect control and ±100 the full control effect.

SMILES	12-LOX inh	TDP1 cell noCPT	IL1B secr inh	HT1080 IDH1KD tx	HT1080-NT tox	TDP1 cell CPT
Cn1ccnc1/C(=N\NC(=O)c1ccccc1)c1cccc([N+](=O)[O-])c1	51%	?	-51*	-2%	-15%	3%
CCC(C)c1ccc(S(=O)(=O)Nc2cccnc2)cc1 (stereo not given)	?	29µM*	34	?	-9%	?
COc1ccc2nc3oc(C(=O)N4CCN(c5cc(C)ccc5C)CC4)cc3cc2c1	-10%	?	/	/	/	?
O=S(=O)(c1ccc(Br)cc1)N1CCCN(Cc2cccc(F)c2)CC1	-6%	?	-56*	-1%	-1%	-10%
Cc1nc(C)c(C(=O)N2CCC3(CC2)CC(N(Cc2ccccc2)C2CC2)CCO3)s1 (stereo not given)	11%	/	/	/	/	/
CCc1ccc(-n2c(=O)c3c(C)c(C)sc3n(CC(=O)NCc3ccc(C)cc3)c2=O)cc1	?	2%	/	/	/	-3%
COc1cccc(Nc2nc(C(N)Cc3ccccc3)cs2)n1 (stereo not given)	-10%	16µM*	?	12µM*	29µM*	13µM*
CO[C@H]1[C@H](NC(=O)c2noc3c2CCCC3)c2ccccc2C12CCNCC2	16%	/	/	/	/	/
Cc1ccc(Cl)cc1N(C)C(=O)c1cnc(N2CCOCC2)c2ccccc12	1%	?	/	/	/	?
COc1ccccc1N1CCN(C(=O)c2sc3nc(-c4ccccc4)cn3c2C)CC1	23%	18µM*	-76*	-13%[9.24 µM]	-23%	16µM*
Cc1cc(=O)oc2cc(OCC(=O)N3CC(=O)Nc4ccccc43)c(Cl)cc12	7%	-6%	10	1%	1%	-6%
COc1cc(OC)cc(-n2c(=O)c3ccccc3n(CC(=O)NCCc3ccc(OC)c(OC)c3)c2=O)c1	-21%	-27%	/	/	/	-12%
CC(=O)NC1=NN(C(C)=O)C(c2ccc(F)cc2)S1 (stereo not given)	-9%	-33%	42	5%	10%	2.6µM*
O=S(=O)(c1ccc(Cl)cc1)N1CCCC(c2nc(-c3ccc(F)cc3)no2)C1 (stereo not given)	-28%	?	-26	11%	14%	15µM*
Cc1cc(C)nc(N2CCC(C(=O)N3CCN(c4cc(Cl)ccc4C)CC3)CC2)n1	-20%	18µM*	-15	?	?	?
COc1cc(NC(=O)C2CCN(S(=O)(=O)c3cccs3)CC2)cc(OC)c1	?	?	-14	-11%	-1%	18µM*
Cc1ccccc1S(=O)(=O)N1CC[C@@H]2CN(c3cnccn3)[C@@H]2C1	18%	/	/	/	/	/
O=CN1CCN(C(=O)Cn2ccc3c(Cl)cccc32)CC1	5%	/	/	/	/	/
Cc1c(-c2ccc(Cl)cc2)c(=O)oc2ccc(OC(=O)N3CCOCC3)cc12	2%	21µM*	/	/	/	?
COc1c(C)cc(C(=O)C2CCCN(Cc3ccc(Oc4ncccn4)cc3)C2)cc1C (stereo not given)	-7%	15µM*	-11	0%	-4%	?
CCOC(=O)CC1CCCCN1C(=O)c1ccc2oc(CCc3ccccc3)nc2c1 (stereo not given)	-1%	15µM*	22	-17%	-13%	21µM*
CC(=O)Nc1cccc(-c2cnc3n[nH]c(-c4ccccc4C)c3n2)c1	-19%[176 µM]	/	/	/	/	/
CC(C)=CCC1=C(OCC(=O)O)C(=O)c2ccccc2C1=O	-30%	29µM*	15	?	?	23µM*
O=C(OCc1ccccc1)N1CCCC2(C1)C(=NC1CCCCC1)NC(=O)N2c1cccnc1 (stereo not given)	76%	/	/	/	/	/
C#CCN1CC(COc2ccccc2)Oc2cccc(Oc3ccc(C(C)C)cc3)c2S1(=O)=O (stereo not given)	-10%	/	/	/	/	/
O=C(Nc1nc2ccc(S(=O)(=O)N3CCCC3)cc2s1)C1CCCCC1	-12%	4.6µM*	-5	15µM*	21µM*	2.6µM*
